Screening results as filed in PubChem BioAssay.
An excerpt weighted towards active compounds, which were near 3.3% of everything screened.
Sm TGR inh = inhibitors of Schistosoma mansoni thioredoxin glutathione reductase | 360,000 tested, 3% active | purified TGR, DTNB reduction, TNB absorbance 405 nm | AID 485364 | Potency, µM (doses to about 114 µM), most hits filed as inhibitors; also: nearly all actives have a fitted effect of over 60% in size
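First, TGR (20 nM dispensed) and NADPH were mixed with compound. Second, a 15 min room-temperature incubation followed. Third, further NADPH and then DTNB were added to start the reaction. Finally, TNB absorbance was monitored kinetically.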
AmpC inh detg = blocks E. coli AmpC beta-lactamase in detergent assay | AmpC hydrolysis of nitrocefin, absorbance 480 nm, 0.01% Triton | Potency, µM (doses to about 114 µM), usual class: inhibitors | AID 485294 | 370,000 tested, 0.041% active | P00811; also: nearly all actives have a fitted effect of over 25% in size
Target sequence (P00811 whole entry, looked up): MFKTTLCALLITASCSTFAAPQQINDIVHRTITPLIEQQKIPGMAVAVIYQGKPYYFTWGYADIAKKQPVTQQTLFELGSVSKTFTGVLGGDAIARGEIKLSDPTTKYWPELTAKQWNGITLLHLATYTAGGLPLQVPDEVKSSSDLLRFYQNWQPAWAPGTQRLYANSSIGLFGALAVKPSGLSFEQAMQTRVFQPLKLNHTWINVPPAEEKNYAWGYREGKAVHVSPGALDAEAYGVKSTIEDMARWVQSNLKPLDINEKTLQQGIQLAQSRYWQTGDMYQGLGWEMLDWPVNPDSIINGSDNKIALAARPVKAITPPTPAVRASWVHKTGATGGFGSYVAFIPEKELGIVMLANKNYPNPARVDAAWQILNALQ
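AmpC (5.3 nM in the dispensed reagent) in 20 mM phosphate pH 7.0 with 0.01% (detergent screen) or 0.0001% Triton X-100 was preincubated with compounds for 15 min at room temperature. Nitrocefin was then added from an 800 uM solution, and hydrolysis was followed at 480 nm.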
AmpC no deterg = inhibitors of E. coli AmpC beta-lactamase without detergent | Potency, µM (highest dose often 57.1 µM), usual class: inhibitors | P00811 | 330,000 tested, 0.52% active | AmpC nitrocefin hydrolysis, absorbance 480 nm, 0.0001% Triton; also: nearly all actives have a fitted effect of over 20% in size
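20 mM phosphate pH 7.0 + 0.01% (detergent screen) or 0.0001% Triton X-100; 5.3 nM AmpC reagent; cpd preinc 15 min RT; nitrocefin (800 uM stock) to start; A480 q20 s × 4 min; Activity was normalised to no-enzyme and no-compound control wells.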
Of the large screens only hits and unclear results are named; the others gave an inactive call. Calls follow the shape of the dose curve; as a rule, active = well fitted curve in the direction sought with a large enough effect; inconclusive = small, poorly fitted or top-dose-only effect, or another doubt; inactive = no such curve, though single readings can be large; an effect the other way counts as inactive or inconclusive.

COc1cccc(CNC(=O)COC(=O)C2CC3CCCC(C2)C3=O)c1 (configuration not stated)	none
O=C(COc1ccc(S(=O)(=O)N2CCCCC2)cc1)NCC1CCCO1 (configuration not stated)	none
COc1ccc(N2C(=O)/C(=C/c3ccc(C)o3)C(=O)NC2=S)cc1	Sm TGR inh 1.26µM
CCOC(=O)c1cc2c(=O)n3ccccc3nc2n(Cc2ccco2)c1=NC(=O)c1ccccc1Br	Sm TGR inh 1.6µM (no result: AmpC no deterg)
O=C(CNC(=O)C1(c2ccccc2)CC1)Nc1ccc(F)c(F)c1	none
COc1cc(C)ccc1OCCCn1c(-c2ccc(Cl)cc2)nc2ccccc2c1=O	none (no result: AmpC no deterg)
COc1ccc(CCN(Cc2nc3ccccc3c(=O)[nH]2)C(=O)c2ccco2)cc1	none
Cc1ccc(C)n1-c1ccc(N2CCOCC2)c([N+](=O)[O-])c1	Sm TGR inh 35µM
CCOc1ccc2nc(Cl)c(/C=C/C(=O)c3ccco3)cc2c1	Sm TGR inh inconclusive
O=C(c1ccc2c3c(cccc13)CC2)C1CCCN(Cc2cccnc2)C1 (configuration not stated)	none
COc1ccc(S(=O)(=O)N2CCC(C(=O)N[C@H](C(=O)N3CCCC3)C(C)C)CC2)cc1	none
O=C(C1CCCN(C2CC(=O)N(c3ccc(Cl)cc3)C2=O)C1)N1CCCC1 (configuration not stated)	Sm TGR inh 40µM
CCCC1C2C(=O)N(c3ccccc3)C(=O)C2ON1c1ccccc1 (configuration not stated)	none
COc1ccc(C2/C(=C(\O)c3ccc4c(c3)OCCO4)C(=O)C(=O)N2c2nc(C)c(C(C)=O)s2)cc1 (configuration not stated)	none
Cc1ccc(CNC(=O)CCCCCn2c(=O)c3sccc3n(CC(=O)C(C)(C)C)c2=O)cc1	none (no result: AmpC no deterg)
Cc1ccc(N2CC(NC(=O)c3cc4ccccc4o3)CC2=O)cc1C (configuration not stated)	none (no result: AmpC no deterg)
O=C(Cc1ccc(-c2ccccc2)cc1)NCCS(=O)(=O)N1CCN(c2ccccc2F)CC1	none (no result: AmpC no deterg)
Cc1cc(C)cc(N2C(=O)CC(Sc3nnnn3-c3ccccc3)C2=O)c1 (configuration not stated)	Sm TGR inh 5µM
Cc1cc(C)c2c(c1)OC(=O)CC2c1ccccc1C (configuration not stated)	none (no result: Sm TGR inh, AmpC inh detg)
COc1ccc(N(C(=O)/C=C\C(=O)Nc2ccc(C)cc2)C(C(=O)NCc2ccco2)c2ccc(C)cc2)cc1 (configuration not stated)	Sm TGR inh 44.7µM (no result: AmpC no deterg)
CN1C(=O)C(Cc2ccsc2)C(=O)N(C)C1=O	Sm TGR inh 5.01µM
Cc1cccc(N2C(=O)CC(Sc3nnc(C)s3)C2=O)c1 (configuration not stated)	Sm TGR inh 3.5µM
CC1=C(C(=O)Nc2ccccc2)C(c2ccc(O)cc2)n2nc(-c3ccc(Cl)cc3)nc2N1 (configuration not stated)	none (no result: AmpC no deterg)
Cc1ccccc1OCc1ccc(-c2nc(C#N)c(N3CCN(c4cccc(Cl)c4)CC3)o2)o1	AmpC inh detg inconclusive (no result: AmpC no deterg)
O=C(O)c1cccc(Cn2c(Cl)c(/C=N/Nc3ccccc3)sc2=O)c1	Sm TGR inh 3.5µM
Nc1c(C(=O)c2ccccc2)sc2nsc(SCCN3CCCC3)c12	Sm TGR inh 39.8µM
Cc1cccc(-c2nc(CSc3nncn4c3cc3oc(C)cc34)c(C)o2)c1	none (no result: AmpC no deterg)
O=S(=O)(NCCSc1ccccn1)c1ccc(Br)cc1	none
O=C(c1cccc(F)c1)n1nnc2ccccc21	Sm TGR inh 35µM, AmpC inh detg inconclusive
Cc1cccc2c(=O)cc(CSc3ccccc3NC(=O)c3cccc(Br)c3)[nH]c12	none (no result: AmpC no deterg)
O=C(NCc1ccc(OC(F)(F)F)cc1)C1CC2Cn3c(nc4ccccc43)C2N1c1ccccc1 (configuration not stated)	AmpC inh detg inconclusive
CCOc1ccc(N2C(=O)CC(N3CCC(O)(c4ccc(Br)cc4)CC3)C2=O)cc1 (configuration not stated)	none
CCN(CC)CCNc1nc(-c2ccco2)c2c(c1C#N)CC(C)(C)OC2	none
COc1ccc(-c2nc(CS(=O)CC(=O)NCc3ccc(C)cc3)c(C)o2)cc1OC (configuration not stated)	Sm TGR inh 40µM
CC(=O)Nc1nc(C)c(-c2csc(Nc3ccc(O)cc3)n2)s1	AmpC no deterg inconclusive
COc1ccc(C(=O)N2CCCC(Nc3ccc(F)cc3)C2)cc1F (configuration not stated)	AmpC inh detg inconclusive
CCC(C)n1c(=O)c2sccc2n2c(CCCC(=O)N3CCC(C(N)=O)CC3)nnc12 (configuration not stated)	Sm TGR inh 7.1µM
C[N+](C)(C)C[C@H](O)CC(=O)[O-]	AmpC inh detg inconclusive
Cc1cccc(OC(=O)c2snnc2C)c1	none (no result: AmpC no deterg)
C1=C(c2ccccc2)CCN(c2nc3ccccc3n3cnnc23)C1	Sm TGR inh 3.5µM
COc1cc(C(=O)NNC(=O)NC2CCCCC2)cc(OC)c1OC	AmpC no deterg 0.25µM
O=C1NC(=O)N(Cc2ccc(F)cc2)C(=O)/C1=C/c1cccs1	Sm TGR inh inconclusive
COc1ccc(/[N+]([O-])=C/c2ccoc2)cc1	Sm TGR inh 5µM
Cc1cc(/C=C(\C#N)C(=O)Nc2ccc(Cl)cc2)c(C)n1-c1ccc(N2CCOCC2)c([N+](=O)[O-])c1	AmpC no deterg 7.9µM
COc1ccccc1S(=O)(=O)Cc1ccc(C(=O)NC(C)c2ccc3c(c2)OCCO3)o1 (configuration not stated)	Sm TGR inh 40µM
CCOc1ccc(NC(=O)CC2C(=O)N(c3ccccc3)C(=O)N2Cc2ccco2)cc1 (configuration not stated)	Sm TGR inh 45µM
CC(=O)Nc1ccc(-c2csc(N/N=C(/C)c3ccccc3)n2)cc1	none
C#CCOCCOCCOCCNc1nc(N2CCOCC2)nc(N2CCN(C(=O)CCCCCCCCCCNC(=O)Cn3cc(CCCCCN)nn3)CC2)n1	Sm TGR inh inconclusive, AmpC inh detg inconclusive
O=C(O)CCC(=O)c1ccc2c(c1)OCCO2	none
COC(=O)C1=C(C)N(CCc2ccc(OC)c(OC)c2)C(=O)C1	none
O=C(NCc1ccncc1)C1CCCN(S(=O)(=O)c2cc(Cl)ccc2Cl)C1 (configuration not stated)	AmpC inh detg inconclusive
COc1ccc(NC(=O)CSc2nc(N)cc(=O)[nH]2)cc1S(=O)(=O)N1CCCCC1	none
CCn1c2ccccc2c2cc(CN3CCN(Cc4ccc(Cl)cc4)CC3)ccc21	none (no result: AmpC no deterg)
Cc1onc(-c2ccccc2)c1CNC(=O)CN1C(=O)c2ccccc2C1=O	none
Cc1cc(C)nc(NCCO)n1	none
C=CCN(c1ccccc1OC)S(=O)(=O)c1cccc(C(=O)OCC(=O)N2CC(C)OC(C)C2)c1 (configuration not stated)	none (no result: Sm TGR inh, AmpC inh detg)
CCC(=O)N(C1=C(NC)C(=O)c2ccccc2C1=O)C(C)C	none
CCc1ccc2[nH]c(=O)c(C(c3nnnn3Cc3ccccc3)N3CCOCC3)cc2c1 (configuration not stated)	AmpC inh detg inconclusive
Cc1ncc(CN2CCCC(C(=O)Nc3ccc(-c4cscn4)cc3)C2)cn1 (configuration not stated)	none
CC1CCCN(Cc2c(O)ccc3c2O/C(=C\c2ccco2)C3=O)C1 (configuration not stated)	Sm TGR inh 25µM
O=C(C1=C[C@H](c2ccc(C(F)(F)F)cc2)C[C@H](OCc2ccc(CO)cc2)O1)N1CCOCC1	Sm TGR inh inconclusive
Cc1ccc(C)c(NC(=O)C2CCCN2/C=C/C(=O)C(F)(F)F)c1 (configuration not stated)	AmpC inh detg inconclusive
Cc1[nH]c2ccccc2c1Cc1nnc(SCC(=O)NCc2ccco2)o1	Sm TGR inh 16µM, AmpC inh detg inconclusive
